Assay results from PubChem BioAssay (EPA / NIEHS).
“And” between values parts separate entries of the source, which are not always exact repeats. Equal entries are not always repeated. Records with an inconclusive call do not appear. The source holds several records for some structures; these can differ, active in one and inactive in another. The source made the active and inactive calls. How the source made its calls, unless noted: active means hit-call score of the fitted dose curve at least 0.9, where 1 is the maximum; inactive means score below 0.9.

Tests used:
[1] = BSK_3C_TissueFactor: BioMAP Diversity Plus: 3C Assay for Tissue Factor Biomarker Activity (AID 2282997); settings: BioMAP 3C HUVEC, tissue factor biomarker readout; actives raise or lower the signal
How it was run: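 ELISA read-out of Tissue Factor levels on human umbilical vein endothelium collected 24 h after chemical dosing. Gain or loss of signal was fitted relative to DMSO.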

[2] = read-out: Interleukin-1 alpha (IL1a), IL1A (gene 3552); assay: BSK_BE3C_IL1a: BioMAP Diversity Plus: BE3C Assay for Interleukin-1 alpha (IL1a) Biomarker Activity (AID 2283016); settings: primary human bronchial epithelial cells; actives raise or lower the signal
How it was run: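 BE3C primary human bronchial epithelium; cpd 24 h; IL-1a by ELISA; bidirectional fit vs DMSO; parallel SRB (0.1% SRB, 10% TCA fix, 560 nm) for cytotoxicity.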

[3] = read-out: Monocyte Chemoattractant Protein-1 (MCP1), CCL2 (gene 6347); assay: BSK_3C_MCP1: BioMAP Diversity Plus: 3C Assay for Monocyte Chemoattractant Protein-1 (MCP1) Biomarker Activity (AID 2283017); settings: primary human endothelial cells (HUVEC); actives raise or lower the signal
How it was run: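 ELISA read-out of MCP-1 from human umbilical vein endothelial cell cultures harvested 24 h post-dosing. Gain or loss of signal was fitted relative to DMSO.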

[4] = read-out: Interleukin-8 (IL8), CXCL8 (gene 3576); assay: BSK_3C_IL8: BioMAP Diversity Plus: 3C Assay for Interleukin-8 (IL8) Biomarker Activity (AID 2283020); settings: primary human endothelial cells (HUVEC); actives raise or lower the signal
How it was run: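 ELISA read-out of IL-8 from human umbilical vein endothelium, measured 24 h after chemical dosing. Activity is expressed relative to DMSO negative control, with both increases and decreases fitted.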

[5] = BSK_3C_SRB: Viability Assessment in the BioMAP Diversity Plus: 3C Assay (AID 2283023); settings: primary human endothelial cells (HUVEC);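 further: fitted both ways against DMSO so a hit may be signal rise or drop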
How it was run: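 Absorbance at 560 nm of sulforhodamine B-stained (0.1%) total protein served as a cytotoxicity readout in human umbilical vein endothelial cells, 24 h after chemical treatment. Signal was fitted bidirectionally relative to DMSO.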

[6] = read-out: Pselectin, SELP (gene 6403); assay: BSK_4H_Pselectin: BioMAP Diversity Plus: 4H Assay for Pselectin Biomarker Activity (AID 2283026); settings: primary human endothelial cells (HUVEC); actives raise or lower the signal
How it was run: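 ELISA read-out of P-selectin on human umbilical vein endothelium after 24 h of dosing. Values derive from bidirectional fitting relative to DMSO. Parallel SRB protein staining flagged overt cytotoxicity.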

[7] = BSK_4H_SRB: Viability Assessment in the BioMAP Diversity Plus: 4H Assay (AID 2283027); settings: primary human endothelial cells (HUVEC);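 further: cells exposed to compound for 24 h before staining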;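 on AC50: curves fitted both ways versus DMSO so AC50 may be loss or gain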
How it was run: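 Absorbance at 560 nm of SRB-stained total protein served as the viability read-out in confluent primary human umbilical vein endothelium 24 h after chemical treatment. Curves were fitted bidirectionally against DMSO as negative control.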

[8] = read-out: Human Leukocyte Antigen - DR isotype (HLADR), HLA-DRA (gene 3122); assay: BSK_BE3C_HLADR: BioMAP Diversity Plus: BE3C Assay for Human Leukocyte Antigen - DR isotype (HLADR) Biomarker Activity (AID 2283032); settings: primary human bronchial epithelial cells; actives raise or lower the signal
How it was run: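 ELISA read-out of HLA-DR on human lung bronchial epithelial primary cells, measured 24 h post-dosing. Both increases and decreases were scored relative to DMSO vehicle.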

[9] = read-out: Monokine induced gamma interferon (MIG), CXCL9 (gene 4283); assay: BSK_BE3C_MIG: BioMAP Diversity Plus: BE3C Assay for Monokine induced gamma interferon (MIG) Biomarker Activity (AID 2283035); settings: primary human bronchial epithelial cells; actives raise or lower the signal;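 on outcome: MIG protein measured by ELISA in BE3C cultures after 24 h of dosing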
How it was run: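 MIG level was determined by ELISA after 24 h chemical treatment of primary human bronchial epithelial cells. Values were fitted bidirectionally with DMSO as the negative control and activity baseline.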

[10] = read-out: Human Leukocyte Antigen - DR isotype (HLADR), HLA-DRA (gene 3122); assay: BSK_CASM3C_HLADR: BioMAP Diversity Plus: CASM3C Assay for Human Leukocyte Antigen - DR isotype (HLADR) Biomarker Activity (AID 2283043); settings: primary human coronary artery smooth muscle cells; actives raise or lower the signal;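 further: cell-surface HLA-DR protein level quantified by ELISA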
[11] = read-out: Macrophage colony-stimulating factor (MCSF), CSF1 (gene 1435); assay: BSK_CASM3C_MCSF: BioMAP Diversity Plus: CASM3C Assay for Macrophage colony-stimulating factor (MCSF) Biomarker Activity (AID 2283044); settings: primary human coronary artery smooth muscle cells; actives raise or lower the signal;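 further: M-CSF protein amount quantified by ELISA after 24 h exposure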
[12] = read-out: serum amyloid A (SAA), SAA1 (gene 6288); assay: BSK_CASM3C_SAA: BioMAP Diversity Plus: CASM3C Assay for serum amyloid A (SAA) Biomarker Activity (AID 2283049); settings: primary human coronary artery smooth muscle cells; actives raise or lower the signal;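 further: SAA protein level quantified by ELISA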
[13] = BSK_CASM3C_SRB: Viability Assessment in the BioMAP Diversity Plus: CASM3C Assay (AID 2283050); settings: primary human coronary artery smooth muscle cells;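 further: total protein by SRB staining as cytotoxicity measure in parallel cultures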
[14] = read-out: Vascular cell adhesion molecule 1 (VCAM1), VCAM1 (gene 7412); assay: BSK_CASM3C_VCAM1: BioMAP Diversity Plus: CASM3C Assay for Vascular cell adhesion molecule 1 (VCAM1) Biomarker Activity (AID 2283055); settings: primary human coronary artery smooth muscle cells; actives raise or lower the signal;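 further: VCAM-1 protein level quantified by ELISA on the cells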
[15] = read-out: Collagen III, COL3A1 (gene 1281); assay: BSK_hDFCGF_CollagenIII: BioMAP Diversity Plus: hDFCGF Assay for Collagen III Biomarker Activity (AID 2283056); settings: primary human foreskin fibroblasts; actives raise or lower the signal
How it was run: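 ELISA read-out of collagen III from human skin fibroblast cultures sampled 24 h post-dosing. Values were derived by bidirectional fitting relative to the DMSO vehicle control.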

[16] = read-out: Interleukin-1 alpha (IL1a), IL1A (gene 3552); assay: BSK_KF3CT_IL1a: BioMAP Diversity Plus: KF3CT Assay for Interleukin-1 alpha (IL1a) Biomarker Activity (AID 2283070); settings: primary human keratinocytes with fibroblasts; actives raise or lower the signal
How it was run: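 Chemicals were dosed onto co-cultured human keratinocytes and foreskin fibroblasts, IL-1a was quantified by ELISA at 24 h, and activity was fitted in both directions relative to DMSO controls.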

[17] = read-out: Matrix Metallopeptidase 9 (MMP9), MMP9 (gene 4318); assay: BSK_KF3CT_MMP9: BioMAP Diversity Plus: KF3CT Assay for Matrix Metallopeptidase 9 (MMP9) Biomarker Activity (AID 2283074); settings: primary human keratinocytes with fibroblasts; actives raise or lower the signal;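 on AC50: MMP9 protein level quantified by ELISA in the co-culture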
How it was run: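 Human keratinocyte/foreskin fibroblast co-culture; compound added; 24 h; MMP-9 by ELISA; bidirectional fit vs DMSO baseline.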

[18] = read-out: Monocyte Chemoattractant Protein-1 (MCP1), CCL2 (gene 6347); assay: BSK_LPS_MCP1: BioMAP Diversity Plus: LPS Assay for Monocyte Chemoattractant Protein-1 (MCP1) Biomarker Activity (AID 2283081); settings: primary human HUVEC with PBMC; actives raise or lower the signal;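 on AC50: co-culture stimulated with LPS; secreted MCP-1 protein quantified by ELISA in culture supernatant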
How it was run: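 Human endothelial–PBMC co-cultures were dosed with chemical, then LPS-driven MCP-1 levels were quantified by ELISA at 24 h. Activity in either direction was fitted versus DMSO negative control.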

[19] = read-out: Tumor necrosis factor (Homo sapiens) (UniProt P01375); assay: BSK_LPS_TNFa: BioMAP Diversity Plus: LPS Assay for Tumour Necrosis Factor alpha (TNFa) Biomarker Activity (AID 2283085); settings: primary human HUVEC with PBMC; actives raise or lower the signal;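 on AC50: TNFa protein level quantified by ELISA in the co-culture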
How it was run: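 Read-out is ELISA of TNFa in primary human endothelial cell–PBMC co-cultures at 24 h after compound. Activity in either direction was fitted against DMSO.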

[20] = target: Estrogen-related receptor gamma (Homo sapiens) (UniProt P62508); assay: ATG_ERRg_TRANS: Attagene TRANS-FACTORIAL HepG2 Assay for human Estrogen-Related Receptor gamma (ERRg) (AID 2282977; active means hit-call score of the fitted dose curve at least 0.9, where 1 is the maximum;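 further: hits increase reporter signal over DMSO so potencies reflect activators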); settings: HepG2 Attagene TRANS reporter, ERRg transactivation
How it was run: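 Transfect HepG2 with multiple GAL4-UAS reporter transcription units; dose chemicals 24 h; isolate RNA, reverse-transcribe with oligo(dT), PCR-amplify, label with 6-FAM, digest with HpaI; size fragments by capillary electrophoresis. DMSO serves as negative control.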

Chain of Tumor necrosis factor (Homo sapiens) (P01375 whole entry, looked up): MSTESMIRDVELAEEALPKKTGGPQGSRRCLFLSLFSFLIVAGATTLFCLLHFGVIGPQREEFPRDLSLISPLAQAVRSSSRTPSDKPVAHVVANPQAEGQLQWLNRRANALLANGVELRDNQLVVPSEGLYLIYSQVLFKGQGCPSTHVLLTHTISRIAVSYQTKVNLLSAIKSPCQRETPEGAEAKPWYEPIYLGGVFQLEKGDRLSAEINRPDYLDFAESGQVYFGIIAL
Chain of Estrogen-related receptor gamma (Homo sapiens) (P62508 whole entry, looked up, the tested form may be a part): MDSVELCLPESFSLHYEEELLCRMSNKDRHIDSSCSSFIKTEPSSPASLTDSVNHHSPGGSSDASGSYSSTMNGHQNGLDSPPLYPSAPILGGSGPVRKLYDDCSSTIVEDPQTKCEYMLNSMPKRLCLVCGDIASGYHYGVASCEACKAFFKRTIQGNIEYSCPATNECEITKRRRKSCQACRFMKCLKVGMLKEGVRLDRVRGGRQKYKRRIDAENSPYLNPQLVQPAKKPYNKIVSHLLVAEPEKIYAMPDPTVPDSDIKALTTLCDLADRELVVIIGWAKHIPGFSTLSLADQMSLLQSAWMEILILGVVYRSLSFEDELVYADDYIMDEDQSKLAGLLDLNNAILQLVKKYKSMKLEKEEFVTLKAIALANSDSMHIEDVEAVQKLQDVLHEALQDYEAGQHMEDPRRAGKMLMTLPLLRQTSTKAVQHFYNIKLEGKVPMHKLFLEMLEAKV

Structure (SMILES): Oc1cc(Cl)ccc1Cl
- outcome [1]: inactive
- outcome [2]: inactive
- outcome [3]: inactive
- outcome [4]: inactive
- outcome [5]: inactive
- outcome [6]: inactive
- outcome [7]: inactive
- outcome [8]: inactive
- outcome [9]: inactive
- outcome [10]: inactive
- outcome [11]: inactive
- outcome [12]: inactive
- outcome [13]: inactive
- outcome [14]: inactive
- outcome [15]: inactive
- outcome [16]: inactive
- outcome [17]: inactive
- outcome [18]: inactive
- outcome [19]: inactive

Structure (SMILES): O=C(O)CCCc1ccc(N(CCCl)CCCl)cc1
- AC50 [1]: 20 µM (active) and 12.3 µM (active)
- AC50 [2]: 20 µM (active)
- AC50 [3]: 20 µM (active) and 28.2 µM (active)
- outcome [4]: inactive
- AC50 [5]: 20 µM (active)
- AC50 [6]: 13.6 µM (active) and 20 µM (active)
- AC50 [7]: 20 µM (active)
- AC50 [8]: 22 µM (active) and 29.6 µM (active)
- AC50 [9]: 28.9 µM (active)
- outcome [9]: inactive
- AC50 [10]: 15.9 µM (active) and 20 µM (active)
- AC50 [11]: 17 µM (active) and 15.7 µM (active)
- AC50 [12]: 20 µM (active)
- outcome [12]: inactive
- AC50 [13]: 24.8 µM (active) and 20 µM (active)
- AC50 [14]: 17 µM (active) and 20 µM (active)
- AC50 [15]: 20 µM (active)
- outcome [15]: inactive
- AC50 [16]: 12.3 µM (active)
- outcome [16]: inactive
- AC50 [17]: 20 µM (active)
- outcome [17]: inactive
- AC50 [18]: 20 µM (active)
- AC50 [19]: 26.5 µM (active)
- outcome [19]: inactive

Structure (SMILES): CCCCCCC1CCOC1=O (stereo not drawn)
- outcome [20]: inactive

Structure (SMILES): C=COCCCl
- outcome [20]: inactive

Structure (SMILES): Cc1ccc(N(SC(F)(Cl)Cl)S(=O)(=O)N(C)C)cc1
- outcome [20]: inactive

Structure (SMILES): CCOC(=O)NC(=S)Nc1ccccc1NC(=S)NC(=O)OCC
- outcome [20]: inactive

Structure (SMILES): N#Cc1cc(I)c(O)c(I)c1
- outcome [20]: inactive

Structure (SMILES): O=c1[nH]c(Cl)c(Cl)cc1Cl
- outcome [20]: inactive
- outcome [1]: inactive
- outcome [2]: inactive
- outcome [3]: inactive
- outcome [4]: inactive
- outcome [5]: inactive
- outcome [6]: inactive
- outcome [7]: inactive
- outcome [8]: inactive
- outcome [9]: inactive
- outcome [10]: inactive
- outcome [11]: inactive
- outcome [12]: inactive
- outcome [13]: inactive
- outcome [14]: inactive
- outcome [15]: inactive
- outcome [16]: inactive
- outcome [17]: inactive
- outcome [18]: inactive
- outcome [19]: inactive

Structure (SMILES): Clc1ccc(-c2ccccc2)cc1
- outcome [20]: inactive
- outcome [1]: inactive
- outcome [2]: inactive
- outcome [3]: inactive
- outcome [4]: inactive
- AC50 [5]: 30.9 µM (active)
- AC50 [6]: 28.2 µM (active)
- AC50 [7]: 35.3 µM (active)
- outcome [8]: inactive
- outcome [9]: inactive
- outcome [10]: inactive
- outcome [11]: inactive
- outcome [12]: inactive
- outcome [13]: inactive
- outcome [14]: inactive
- outcome [15]: inactive
- outcome [16]: inactive
- outcome [17]: inactive
- outcome [18]: inactive
- outcome [19]: inactive

Structure (SMILES): O=[N+]([O-])O
- outcome [1]: inactive
- outcome [2]: inactive
- outcome [3]: inactive
- outcome [4]: inactive
- outcome [5]: inactive
- outcome [6]: inactive
- outcome [7]: inactive
- outcome [8]: inactive
- outcome [9]: inactive
- outcome [10]: inactive
- outcome [11]: inactive
- outcome [12]: inactive
- outcome [13]: inactive
- outcome [14]: inactive
- outcome [15]: inactive
- outcome [16]: inactive
- outcome [17]: inactive
- outcome [18]: inactive
- outcome [19]: inactive

Structure (SMILES): Nc1ccccc1C(=O)OCCc1ccccc1
- outcome [20]: inactive

Structure (SMILES): O=C=Nc1ccccc1
- outcome [20]: inactive

Structure (SMILES): CCCOC(=O)c1ccccc1C(=O)OCCC
- outcome [1]: inactive
- outcome [2]: inactive
- AC50 [3]: 20 µM (active)
- outcome [4]: inactive
- outcome [5]: inactive
- outcome [6]: inactive
- outcome [7]: inactive
- AC50 [8]: 274 nM (active)
- outcome [9]: inactive
- outcome [10]: inactive
- outcome [11]: inactive
- outcome [12]: inactive
- outcome [13]: inactive
- outcome [14]: inactive
- outcome [15]: inactive
- outcome [16]: inactive
- outcome [17]: inactive
- outcome [18]: inactive
- AC50 [19]: 20 µM (active)

Structure (SMILES): CC(C)COP(=O)(OCC(C)C)OCC(C)C
- outcome [1]: inactive
- outcome [2]: inactive
- outcome [3]: inactive
- outcome [4]: inactive
- outcome [5]: inactive
- outcome [6]: inactive
- outcome [7]: inactive
- outcome [8]: inactive
- outcome [9]: inactive
- outcome [10]: inactive
- outcome [11]: inactive
- outcome [12]: inactive
- outcome [13]: inactive
- outcome [14]: inactive
- outcome [15]: inactive
- outcome [16]: inactive
- outcome [17]: inactive
- outcome [18]: inactive
- outcome [19]: inactive
